Measured values taken from PubChem BioAssay AID2101 (National Center for Advancing Translational Sciences (NCATS), 2009).
“And” between values parts separate entries of the source, which are not always exact repeats. Identical values can stand only once. Hit rate of the full screen: of about 330,000 compounds, about 300 (0.091%) were called active. Not shown: some 4% with an inconclusive outcome. Calls come from the whole dose curve; as a rule, active = well fitted inhibition curve with a large enough effect; inconclusive = small, poorly fitted or top-dose-only effect, or effect the other way, or another doubt; inactive = no such curve, though single readings can be large or run the other way. Many of the other results were omitted from the sample, so actives are more common in it than they were. The source holds several records for some structures; these can differ, active in one and inactive in another.

Biological target: Lysosomal acid glucosylceramidase (Homo sapiens) (UniProt P04062)
Assay: qHTS Assay for Inhibitors and Activators of N370S glucocerebrosidase as a Potential Chaperone Treatment of Gaucher Disease;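 for activity change, negative = inhibition: 0% = full enzyme activity and -100% = no enzyme basal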
Settings: N370S GC spleen homogenate, 4MU-glucoside fluorescence; series mostly up to 59.4 µM; activity change, negative = inhibition: at the top concentration
Source text: NIH Chemical Genomics Center [NCGC]
NIH Molecular Libraries Probe Production Centers Network [MLPCN]
Assay Submitter (PI): Wei Zheng
Glucocerebrosidase (GC) catalyzes the hydrolysis of beta-glucocerebroside to glucose and ceramide in lysosomes. Mutations in the glucocerebrosidase gene result in Gaucher disease, an autosomal recessive lysosomal storage disorder. Many of the mutations encountered in patients with Gaucher disease are missense alterations that may cause misfolding, decreased stability and/or mistrafficking of this lysosomal protein. […] These inhibitors include iminosugar analogs and three non-iminosugar inhibitors identified from a previous HTS of 62,000 compounds with the wild type recombinant enzyme. However, the enhancement of enzyme activity by the chaperone action of an enzyme inhibitor must be balanced against the direct inhibition of the enzyme. An enzyme activator could also function as a chaperone by binding to the enzyme and helping to correct its misfolding and mistrafficking. While activators for GC have not yet been identified, they may have better therapeutic potential than inhibitors. Therefore the discovery and development of chemical activators may provide a new strategy for the chaperone therapy.
We have optimized a new assay using N370S mutant GC derived from the spleen of a Gaucher patient. […] In addition, the MLPCN compound library has expanded, which increases the chance of finding new and better probes.
NCGC Assay Protocol Summary:
This is a fluorogenic enzyme assay with 4-methylumbelliferyl-beta-D-glucopyranoside as the substrate and N370S glucocerebrosidase from human spleen homogenate as the enzyme preparation. Upon the hydrolysis of this fluorogenic substrate, the resulting product, […] which can be detected by a standard fluorescence plate reader. Data were normalized to the controls for basal activity (without enzyme) and 100% activity (with enzyme). The AC50 values were determined from concentration-response data modeled with the standard Hill equation.
Assay buffer: 50 mM citric acid (titrated with potassium phosphate to pH 5.0), 100 mM potassium chloride, 10 mM sodium chloride, 1 mM magnesium chloride, 0.01% Tween-20.
1536-well assay protocol:
(1) Add 2 ul/well of spleen homogenate (27 ug final)
(2) Add 23 nL compounds in DMSO solution. The final titration was 0.5 nM to 58 uM.
(3) Add 2 ul of substrate (1 mM final)
(4) Incubate at 37C for 40 min.
(5) Add 2 ul stop solution (1M NaOH and 1M Glycine mixture, pH 10)
(6) Detect the assay plate in a ViewLux plate reader (PerkinElmer) with Ex=365 nm and Em=440nm.
Keywords: Glucocerebrosidase, beta-glucosidase, Gaucher Disease, pharmacological chaperone, chaperone therapy, high throughput screening, glucocerebrosidase inhibitor, MLSMR, MLSCN, NIH Roadmap, qHTS and NCGC
Potency is the fitted concentration of half-maximal effect.

Structure (SMILES)	Potency	activity change, negative = inhibition
CC(C)CC(C)Nc1ccc(Nc2ccccc2)cc1 (stereo not given)	–	-14.2% (inactive)
CC(CCC(=O)O)C1CCC2C3C(O)C[C@@H]4CC(O)CC[C@@]4(C)C3CC[C@@]12C (stereo not given in full)	–	-11% (inactive)
CC(Cl)Cl	–	-0.151% (inactive)
CC(=O)[O][Sn]([c]1ccccc1)([c]1ccccc1)[c]1ccccc1	–	-2.97% (inactive)
CNCC[C@H](Oc1ccc(C(F)(F)F)cc1)c1ccccc1	inactive and 8.91 µM (active)	–
